Assay results as given in publication PMC11995724, “Antibiotic target discovery by integrated phenotypic and activity-based profiling of electrophilic fragments” (Cell chemical biology, 2025).
About 75 (2%) of roughly 3,200 compounds showed an effect of 50% or more. For the sample, strong results were picked, then their nearest neighbours and some compounds at random.

system: T1, S. aureus MSSA476; set-up: species or system S. aureus MSSA476 (TSB) or V. cholerae SAD30 (LB); 384-well bacterial growth screen at 25 uM, OD600 relative to DMSO control; settings: relative growth, OD600, TSB; 25 µM; inhibitor
T1 construct: MSSA476

Structure (SMILES) | % of control remaining
N#Cc1c(NC(=O)CCl)oc(-c2ccco2)c1-c1ccco1 [5-D10, 2-chloro-N-[4'-cyano-2'-(furan-2-yl)-[2,3'-bifuran]-5'-yl]acetamide] | 66.6667%
N#CC(C(=O)CCl)=C1Nc2cc(Cl)ccc2S1 [10-O08, 4-chloro-2-(5-chloro-2,3-dihydro-1,3-benzothiazol-2-ylidene)-3-oxobutanenitrile] | 100%
C=CC(=O)NC1CCCN(C(=O)CCC(F)(F)F)C1 (stereo not drawn) [1-B03, N-[1-(4,4,4-trifluorobutanoyl)piperidin-3-yl]prop-2-enamide] | 102.681%
Cc1cc(C(=O)CCl)c(C)n1Cc1ccccc1 [10-M14, 1-(1-benzyl-2,5-dimethyl-1H-pyrrol-3-yl)-2-chloroethan-1-one] | 143.438%
Cc1cc(C(=O)CCl)c(C)n1Cc1ccc(F)cc1 [10-N17, 2-chloro-1-{1-[(4-fluorophenyl)methyl]-2,5-dimethyl-1H-pyrrol-3-yl}ethan-1-one] | 4.6875%
CC(Cl)C(=O)N[C@@H]1CCc2c(C#N)cccc21 (stereo partly drawn) [6-P14, 2-chloro-N-[(1R)-4-cyano-2,3-dihydro-1H-inden-1-yl]propanamide] | 122.927%
CC(Cl)C(=O)N1CCn2c(nn(CC(=O)N(C)C)c2=O)C1 (stereo not drawn) [7-K17, 2-[7-(2-chloropropanoyl)-3-oxo-2H,3H,5H,6H,7H,8H-[1,2,4]triazolo[4,3-a]pyrazin-2-yl]-N,N-dimethylacetamide] | 89.4819%
CC(Cl)C(=O)Nc1sc2c(c1C#N)CCCCC2 (stereo not drawn) [5-B20, 2-chloro-N-{3-cyano-4H,5H,6H,7H,8H-cyclohepta[b]thiophen-2-yl}propanamide] | 104.918%
Cc1cc(C)cc(-n2c(C)cc(C(=O)CCl)c2C)c1 [10-E04, 2-chloro-1-[1-(3,5-dimethylphenyl)-2,5-dimethyl-1H-pyrrol-3-yl]ethan-1-one] | 128.438%
CC(O)=C(C#N)C(=O)Nc1ccc(-c2ccccc2Cl)c(Cl)c1 [9-L22, 2-cyano-N-{2,2'-dichloro-[1,1'-biphenyl]-4-yl}-3-hydroxybut-2-enamide] | 33.2584%
CCCc1ccc(C(=O)CCl)cc1 [10-C04, 2-chloro-1-(4-propylphenyl)ethan-1-one] | 134.375%
COc1ccc(C(=O)CCl)cc1Cl [10-D10, 2-chloro-1-(3-chloro-4-methoxyphenyl)ethan-1-one] | -0.3125%
Cl.O=C(CCl)c1ccncc1 [10-M09, 2-chloro-1-(pyridin-4-yl)ethan-1-one hydrochloride] | 111.875%
C=CC(=O)N1CCC(C(=O)N2CCN(CC(C)C)C(=O)C2C)CC1 (stereo not drawn) [2-B08, 3-methyl-1-(2-methylpropyl)-4-[1-(prop-2-enoyl)piperidine-4-carbonyl]piperazin-2-one] | 92.6023%
COc1ccccc1N1C(=O)C=CC1=O [10-O10, 1-(2-methoxyphenyl)-2,5-dihydro-1H-pyrrole-2,5-dione] | 118.438%
C=CC(=O)NCC1(OC)CCC(C)CC1 (stereo not drawn) [1-P08, N-[(1-methoxy-4-methylcyclohexyl)methyl]prop-2-enamide] | 89.3187%
CC(Cl)C(=O)NCc1nn(-c2ccccc2)c2c1CCC2 (stereo not drawn) [7-P05, 2-chloro-N-({1-phenyl-1H,4H,5H,6H-cyclopenta[c]pyrazol-3-yl}methyl)propanamide] | 91.9937%
COc1cc(Cl)c(C)cc1N1C(=O)C=CC1=O [10-B15, 1-(4-chloro-2-methoxy-5-methylphenyl)-2,5-dihydro-1H-pyrrole-2,5-dione] | 91.875%
CC(C)C(=O)Nc1ccc(C(=O)CCl)cc1 [10-D04, N-[4-(2-chloroacetyl)phenyl]-2-methylpropanamide] | 4.6875%
CCN(Cc1ccccc1)C(=O)CCl [6-O21, N-benzyl-2-chloro-N-ethylacetamide] | 79.9024%
C=CC(=O)NCc1ncoc1C(F)(F)F [3-E18, N-{[5-(trifluoromethyl)-1,3-oxazol-4-yl]methyl}prop-2-enamide] | 106.922%
CC1CSc2ccccc2N(C(=O)CCl)C1 (stereo not drawn) [5-H07, 2-chloro-1-(3-methyl-2,3,4,5-tetrahydro-1,5-benzothiazepin-5-yl)ethan-1-one] | 104.554%
Cc1cc(C(=O)CCl)c(C)n1Cc1cccs1 [10-D03, 2-chloro-1-{2,5-dimethyl-1-[(thiophen-2-yl)methyl]-1H-pyrrol-3-yl}ethan-1-one] | 122.5%
CCN(CC)C(=O)c1cccc(NC(=O)CCl)c1 [5-I03, 3-(2-chloroacetamido)-N,N-diethylbenzamide] | 102.732%

Structure (SMILES) | % of control remaining
N#CC(=Cc1ccc(Cl)c([N+](=O)[O-])c1)C(=O)N1CCCC1 [9-N05, 3-(4-chloro-3-nitrophenyl)-2-(pyrrolidine-1-carbonyl)prop-2-enenitrile] | 107.566%
CC(=O)Nc1ccc(C(=O)CCl)cc1 [10-O12, N-[4-(2-chloroacetyl)phenyl]acetamide] | 6.875%
C=CC(=O)Nc1ccc(C(=O)NC2CCN(S(C)(=O)=O)CC2)cc1 [2-M21, N-(1-methanesulfonylpiperidin-4-yl)-4-(prop-2-enamido)benzamide] | 120.801%
C=CC(=O)NCc1nc2c(s1)CCCC2 [1-G18, N-[(4,5,6,7-tetrahydro-1,3-benzothiazol-2-yl)methyl]prop-2-enamide] | 119.56%
Cc1cc(C(=O)CCl)c(C)n1Cc1ccccc1Cl [10-P16, 2-chloro-1-{1-[(2-chlorophenyl)methyl]-2,5-dimethyl-1H-pyrrol-3-yl}ethan-1-one] | 127.813%
Cc1ccc(C=C(C#N)C(=O)NC2CCCCC2)cc1C [8-G10, 2-cyano-N-cyclohexyl-3-(3,4-dimethylphenyl)prop-2-enamide] | 108.216%
Cc1cc(C(=O)CCl)c(C)n1-c1ccc(C(F)(F)F)cc1 [10-J14, 2-chloro-1-{2,5-dimethyl-1-[4-(trifluoromethyl)phenyl]-1H-pyrrol-3-yl}ethan-1-one] | 0%
CCC(=O)Nc1ccc(C(=O)CCl)cc1 [10-C03, N-[4-(2-chloroacetyl)phenyl]propanamide] | 1.5625%
O=C(CCl)N1CCCSc2ccccc21 [4-E16, 2-chloro-1-(2,3,4,5-tetrahydro-1,5-benzothiazepin-5-yl)ethan-1-one] | 116.627%
O=C1C=CC(=O)N1c1ccccc1Sc1ccccc1 [10-K12, 1-[2-(phenylsulfanyl)phenyl]-2,5-dihydro-1H-pyrrole-2,5-dione] | 129.063%
N#CC(=Cc1ccc([N+](=O)[O-])c(Cl)c1)C(=O)NC1CCCCC1 [8-B08, 3-(3-chloro-4-nitrophenyl)-2-cyano-N-cyclohexylprop-2-enamide] | 29.8755%
C=CC(=O)NCC1=NOCC1 [3-G16, N-[(4,5-dihydro-1,2-oxazol-3-yl)methyl]prop-2-enamide] | 95.7771%
C=CC(=O)N(CC)Cc1cn(C)nn1 [2-O09, N-ethyl-N-[(1-methyl-1H-1,2,3-triazol-4-yl)methyl]prop-2-enamide] | 106.527%
CCc1cnc(N2CCN(C(=O)C(C)Cl)CC2)s1 (stereo not drawn) [7-C20, 2-chloro-1-[4-(5-ethyl-1,3-thiazol-2-yl)piperazin-1-yl]propan-1-one] | 99.2151%
O=C1C=CC(=O)N1c1ccc(F)c(Cl)c1 [10-D15, 1-(3-chloro-4-fluorophenyl)-2,5-dihydro-1H-pyrrole-2,5-dione] | 109.688%
CS(=O)(=O)N1CCCc2cc(C(=O)CCl)ccc21 [10-H19, 2-chloro-1-(1-methanesulfonyl-1,2,3,4-tetrahydroquinolin-6-yl)ethan-1-one] | 1.5625%
CC(=O)NCCc1cc(C(=O)CCl)ccc1F [10-O05, N-{2-[5-(2-chloroacetyl)-2-fluorophenyl]ethyl}acetamide] | 128.438%
C=CC(=O)NC1CCN(c2nnnn2C)CC1 [3-G06, N-[1-(1-methyl-1H-1,2,3,4-tetrazol-5-yl)piperidin-4-yl]prop-2-enamide] | 85.677%
Cc1cccc(CC(=O)CCl)c1 [10-I19, 1-chloro-3-(3-methylphenyl)propan-2-one] | 130.938%
CN1C(=O)Cc2cc(C(=O)CCl)ccc21 [10-G07, 5-(2-chloroacetyl)-1-methyl-2,3-dihydro-1H-indol-2-one] | 132.813%
C=CC(=O)N(CC)CC(=O)N1CCCC1c1cn(C)nc1C (stereo not drawn) [2-N12, N-{2-[2-(1,3-dimethyl-1H-pyrazol-4-yl)pyrrolidin-1-yl]-2-oxoethyl}-N-ethylprop-2-enamide] | 110.009%
COc1ccc(-c2csc(NC(=O)CCl)n2)c(OC)c1 [4-F12, 2-chloro-N-[4-(2,4-dimethoxyphenyl)-1,3-thiazol-2-yl]acetamide] | 83.4683%
Cc1csc(-n2c(C)cc(C(=O)CCl)c2C)n1 [10-G05, 2-chloro-1-[2,5-dimethyl-1-(4-methyl-1,3-thiazol-2-yl)-1H-pyrrol-3-yl]ethan-1-one] | 121.563%
CCOC(=O)c1ccc(NC(=O)CCl)cc1 [4-E17, ethyl 4-(2-chloroacetamido)benzoate] | 118.152%
